Laboratory results from the supplement of paper PMC9433436.
± gives the standard deviation of the averaged measurements. In all, about 4,100 sequences were measured (“relative kcat/Km (krel) vs genomic leader AAAGAU”: median about 1.7, highest 2% from about 6.5 on). What follows is part of a selection rich in the highest values, with near analogues and random picks from the rest.

Biological target: T1, E. coli RNase P holoenzyme (M1 P RNA + rnpA protein) (UniProt P0A7Y8)
T1 sequence: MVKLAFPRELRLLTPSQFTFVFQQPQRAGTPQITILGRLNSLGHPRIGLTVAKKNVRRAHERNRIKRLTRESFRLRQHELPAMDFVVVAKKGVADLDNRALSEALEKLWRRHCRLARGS
Test: relative kcat/Km (krel) vs genomic leader AAAGAU (relative (reference leader = 1)); higher = faster RNase P cleavage
Method: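 HTS-Kin: a pool of ptRNA-Met (21C construct) with all 4096 combinations of 5' leader nucleotides N(-6) to N(-1) was processed in vitro by E. coli RNase P (P RNA + rnpA/C5 protein) under multiple-turnover conditions at 37 C, pH 8, 17.5 mM MgCl2. Residual substrate was Illumina-sequenced at several fractions reacted, and relative kcat/Km (krel) was computed by internal competition kinetics, calibrated to the genomic leader (AAAGAU = 1). The listed hexamer is the varied N(-6)..N(-1) leader (DNA letters), and it sits between a fixed 5' stem-loop flank (GCAUGCACGAAAGUGCGUGCUAUGAA) and the mature tRNA-Met starting GGCUACGUAGCUCAGUUGG. Two technical replicates are averaged.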

[1] = fraction of substrate reacted: ~9-10% (9.79% repeat 1, 9.1% repeat 2)
[2] = fraction of substrate reacted: ~13-16% (15.68% repeat 1, 13.17% repeat 2)
[3] = fraction of substrate reacted: ~26-29% (28.66% repeat 1, 26.4% repeat 2)

Sequence | relative kcat/Km [1] | relative kcat/Km [2] | relative kcat/Km [3]
CGACGT |  | 2.25 ± 1.1 | 2.36 ± 1.5
GTATCT | 2.3 ± 0.54 | 3.23 ± 0.87 | 4.66 ± 1.9
TTCCTT | 4.47 ± 1.3 | 5.24 ± 1.1 | 7.59 ± 3.1
ATCGCT | 2.5 ± 0.7 | 2.34 ± 0.31 | 3.27 ± 0.6
TTTTGA | 3.16 ± 0.88 | 4.56 ± 1.3 | 6.55 ± 2.4
CTTTTA | 2.68 ± 0.65 | 2.79 ± 0.91 | 3.18 ± 1.2
CCCGAT | 2.59 ± 0.49 | 2.76 ± 1.2 | 3.21 ± 0.9
GACAGG |  |  | 1.2 ± 0.042
AACTAA | 2.93 ± 0.16 | 4.29 ± 1.7 | 6.5 ± 3.1
GTCTGT |  |  | 2.58 ± 2
GCATAA | 1.89 ± 0.96 | 2 ± 0.52 | 3.04 ± 1.1
ACCTCA | 3.35 ± 1.8 | 3.24 ± 0.27 | 4 ± 1.2
TGGTAG |  |  | 0.538 ± 0.38
TATACA | 1.36 ± 0.29 | 2.13 ± 0.035 | 3.02 ± 1.8
ACCTAA | 2.83 ± 0.76 | 4.49 ± 0.31 | 6.74 ± 2.3
TACAAC | 3.75 ± 1.9 | 5.24 ± 0.76 | 7.11 ± 3
GTTCAA | 2.59 ± 1.7 | 3.08 ± 0.83 | 4.21 ± 1.5
CTTAGC | 2.96 ± 1.3 | 3.29 ± 1.3 | 3.62 ± 0.95
ATGCCG |  |  | 0.567 ± 0.043
CGGACG | 1.05 ± 1.1 |  | 0.906 ± 0.41
TTATAT | 4.62 ± 2 | 5.95 ± 0.72 | 8.54 ± 4
TTTTAA | 4.32 ± 1.7 | 4.88 ± 0.61 | 6.68 ± 2.5

Sequence | relative kcat/Km [1] | relative kcat/Km [2] | relative kcat/Km [3]
CAGCTA | 1.51 ± 0.56 | 1.21 ± 0.27 | 1.85 ± 0.51
CACACT | 2.56 ± 0.39 | 3.16 ± 0.72 | 4.82 ± 1.5
CACAAG | 1.66 ± 0.94 | 1.78 ± 0.81 | 3.72 ± 0.99
CAGCGC | 1.95 ± 0.83 | 1.4 ± 0.14 | 2.09 ± 0.64
GGGCAT | 1.03 ± 0.31 | 1.51 ± 0.12 | 2.18 ± 0.97
CACAGA | 3.95 ± 0.46 | 4.77 ± 2 | 7.2 ± 2.4
AACAAA | 3.32 ± 2.3 | 3.9 ± 0.11 | 5.24 ± 1.1
CGTTAT | 4.04 ± 1 | 5.58 ± 1.3 | 8.08 ± 3.4
GTCGCA | 4.66 ± 1.2 | 5.5 ± 1.6 | 7.77 ± 3.1
TTCCGT |  | 2.19 ± 1.9 | 2.5 ± 1.8
TACTTC | 4.11 ± 1.8 | 4.99 ± 1.3 | 6.85 ± 2.9
GCCTAA | 2.35 ± 0.18 | 3.94 ± 0.16 | 7.08 ± 2.8
GGTTGG |  |  | 1.05 ± 0.77
AACTAG | 3.36 ± 2.5 | 2.8 ± 0.61 | 3.95 ± 1.3
TTCACC | 3.91 ± 1.2 | 5.63 ± 0.6 | 8.13 ± 3
ACCCAT | 2.43 ± 0.83 | 2.95 ± 0.91 | 5.63 ± 2.4
ACGACA | 1.74 ± 0.19 | 1.62 ± 0.86 | 1.9 ± 0.45
ATCCTA | 3.22 ± 1.7 | 3.39 ± 0.28 | 4.55 ± 1.7
AATGTT | 0.792 ± 0.16 | 0.821 ± 0.55 | 1.29 ± 0.62
GATACC |  | 1.49 ± 0.64 | 1.67 ± 0.033
TCCGAC | 3.47 ± 0.1 | 4.91 ± 1.2 | 7.68 ± 3
TTCCGG | 1.74 ± 1.5 | 0.738 ± 0.38 | 1.68 ± 0.19

Sequence | relative kcat/Km [1] | relative kcat/Km [2] | relative kcat/Km [3]
TGCTTC | 2.79 ± 0.96 | 2.83 ± 0.76 | 3.73 ± 1.2
TACTAA | 5.23 ± 2.7 | 6.48 ± 0.54 | 8.92 ± 3.4
GTCACA | 3.73 ± 1.8 | 4.78 ± 1.1 | 7.01 ± 2.5
GCCGAC | 2.64 ± 1.3 | 3.49 ± 0.69 | 5.36 ± 2.2
CGCGGG | 0.135 ± 0.028 |  | 0.258 ± 0.092
ATGTCT | 1.82 ± 0.38 | 2.3 ± 0.33 | 2.43 ± 1
TGCAAT | 0.917 ± 0.7 | 1.18 ± 0.72 | 1.9 ± 0.94
GGCGCG |  | 0.4496 ± 0.0012 | 1.37 ± 0.14
CTCTGA | 4.13 ± 2 | 4.61 ± 0.58 | 6.63 ± 1.7
TTCACT | 4.07 ± 1.2 | 5.27 ± 1.4 | 7.57 ± 3.1
CTACTC | 2.13 ± 1.3 | 1.61 ± 0.43 | 2.14 ± 0.28
CCGCGC | 2.23 ± 0.85 | 1.53 ± 0.98 | 1.76 ± 0.15
ATCCCT | 2.7 ± 0.55 | 3.48 ± 0.4 | 4.42 ± 1.8
CGGATT |  |  | 0.799 ± 0.34
TGCGAG |  | 0.318 ± 0.22 | 1.39 ± 0.28
TGCATC | 2.12 ± 1.2 | 1.5 ± 0.48 | 2.05 ± 0.7
TTCTGA | 4.7 ± 2.6 | 5.18 ± 0.91 | 7.63 ± 2.7
TTAGGG | 0.357 ± 0.048 | 1.11 ± 0.86 | 2.15 ± 2.1
CGACCC |  | 0.175 ± 0.13 | 1.47 ± 0.038
GTCCAA | 3.74 ± 1.3 | 4.92 ± 0.95 | 7.96 ± 3
ATATAC | 3.5 ± 2.1 | 3.99 ± 0.01 | 6.02 ± 2.1
CGGACC | 0.889 ± 0.39 | 0.714 ± 0.41 | 0.577 ± 0.38

Sequence | relative kcat/Km [1] | relative kcat/Km [2] | relative kcat/Km [3]
TGGGGT |  |  | 1.83 ± 0.45
ATCACT | 3 ± 0.43 | 3.58 ± 1.1 | 4.98 ± 2
TGTTCT | 1.986 ± 0.0021 | 2.58 ± 0.73 | 4.41 ± 1.8
TCCGAG | 2.34 ± 0.033 | 2.52 ± 1.4 | 5.01 ± 2.2
AGTAGG |  |  | 1.52 ± 0.61
CACCTG |  |  | 0.873 ± 0.43
ATTTAA | 3.55 ± 1.8 | 4.39 ± 0.62 | 5.24 ± 1.9
GCTCGC | 1.28 ± 1.3 | 1.58 ± 0.13 | 1.96 ± 0.049
CACTAA | 4.69 ± 2 | 6.03 ± 0.39 | 7.49 ± 2.5
TTCTCA | 4.88 ± 2.1 | 5.74 ± 0.87 | 8.21 ± 3.6
CCACAC | 1.98 ± 0.78 | 2.63 ± 0.9 | 3.97 ± 1.5
TTACAC | 4.14 ± 1.9 | 4.92 ± 0.61 | 6.4 ± 2.5
ATGCTG |  |  | 0.658 ± 0.54
TCTTCA | 2.36 ± 1.3 | 1.88 ± 0.27 | 2.49 ± 0.68
ACCGCC | 2.87 ± 1.1 | 2.93 ± 0.072 | 4.69 ± 1
TATGCC | 2.71 ± 0.41 | 1.72 ± 0.22 | 2.97 ± 1.5
TGCCGA | 2.99 ± 0.37 | 2.99 ± 1.4 | 4.69 ± 1.9
CAAACG |  | 0.172 ± 0.13 | 0.797 ± 0.69
CCTCCT | 2.08 ± 1.7 | 1.23 ± 0.17 | 1.29 ± 0.79
TCTGTT | 1.56 ± 0.75 | 1.38 ± 1.1 | 1.89 ± 1.2
CCCTGC | 2.87 ± 1.4 | 3.39 ± 0.2 | 5.06 ± 1.6
GACGAA | 3.75 ± 1.5 | 6.07 ± 1.1 | 8.11 ± 2.6

Sequence | relative kcat/Km [1] | relative kcat/Km [2] | relative kcat/Km [3]
GCCTCA | 3.93 ± 1.6 | 4.02 ± 0.47 | 5.77 ± 2.1
GACAAA | 4.01 ± 1.6 | 4.49 ± 0.5 | 6.91 ± 2.5
CTTTAG | 2.44 ± 1.3 | 2.14 ± 0.24 | 3.51 ± 0.57
ATCCCA | 2.69 ± 1.7 | 2.52 ± 0.24 | 3.52 ± 0.92
CCACCC | 2 ± 0.12 | 1.27 ± 0.51 | 2.49 ± 0.73
TCGTCT | 3 ± 0.94 | 2.99 ± 1.4 | 4.35 ± 1.2
GGGGCG | 0.268 ± 0.026 |  | 0.656 ± 0.0035
ACCCAC | 3.6 ± 1.7 | 3.71 ± 0.7 | 5.48 ± 1.8
ATCCTC | 3.86 ± 1.3 | 4.11 ± 1.6 | 4.92 ± 2
CTGAAG |  |  | 2.05 ± 0.18
TCGTAT | 4.13 ± 0.92 | 4.78 ± 0.97 | 7.28 ± 3.4
CTCGCT | 1.9 ± 0.4 | 2.61 ± 0.72 | 3.67 ± 0.94
TTCCAC | 5.3 ± 2 | 6.51 ± 1.3 | 9.46 ± 4.2
AGTAAG |  | 1.26 ± 0.66 | 3.3 ± 0.62
CTTTTT | 2.99 ± 1.5 | 3.27 ± 0.75 | 4.46 ± 1.3
GTCTAT | 5.93 ± 2.3 | 6.62 ± 1.5 | 9.91 ± 4.4
GTCGCG | 2.3 ± 2.2 | 1.77 ± 0.36 | 3.47 ± 0.87
TCCGCT | 2.17 ± 0.033 | 2.55 ± 2 | 3.65 ± 1.5
